# Measured values published in PubChem BioAssay AID720708 (National Center for Advancing Translational Sciences (NCATS), 2013).
# In all, about 360,000 compounds went through this assay and about 660 (0.18%) were called active. Entries that show only a call come without a potency. Another 2% or so got no clear call; they are omitted. The call rests on the fitted dose curve; in most records, active means well fitted inhibition curve with a large enough effect; inconclusive means small, poorly fitted or top-dose-only effect; inactive means no such curve, though single readings can be large or run the other way. This excerpt belongs to a sample that is enriched for actives.
# Target: Rap guanine nucleotide exchange factor 4 (Homo sapiens) (UniProt Q8WZA2)
# Assay: qHTS for Antagonist of cAMP-regulated guanine nucleotide exchange factor 2 (EPAC2): primary screen; further: nearly all actives have a fitted effect of over 45% in size
# Conditions: EPAC2 GEF exchange of Rap1B-BODIPY-GDP, fluorescence; series mostly up to 114 µM
# Text: In multi-cellular eukaryotic organisms, the effects of cAMP are transduced by two ubiquitously-expressed intracellular cAMP receptors, the classic protein kinase A/cAMP-dependent protein kinase (PKA/cAPK) and the more recently discovered exchange protein directly activated by cAMP/cAMP-regulated guanine nucleotide exchange factor (EPAC/cAMP-GEF). Both PKA and EPAC are ubiquitously expressed in all tissues, and an increase in intracellular cAMP levels will lead to the activation of both PKA and EPAC. Therefore, careful dissections of the individual role and relative contribution of EPAC and PKA within the overall cAMP signaling in various model systems are critical for further elucidating the mechanism of cAMP signaling. To date no EPAC-specific antagonists and agonist, as well as isoform-specific agonists have been reported, and developing EPAC-specific pharmacological probes to determine the physiological functions that EPAC play in the overall cAMP-mediated signaling remains a major challenge within the research field. Furthermore, identified regulators of EPAC may lead to new mechanism-based therapeutic strategies specifically targeting the EPAC / cAMP-signaling components as EPAC has been implicated to play important roles in major human pathological conditions such as diabetes, heart disease, and cancer.
# This qHTS will be used to screen the Molecular Libraries Small Molecule Repository (MLSMR) as a concentration-titration series using the NCGC unique quantitative screening (qHTS) platform to find inhibitors for EPAC2. In addition, this assay will also be used as a counterscreen for the EPAC1 qHTS. This fluorescent based assay is developed and validated for EPAC2 that measures exchange using EPAC effector Rap1 complex with BODIPY-GDP, a GDP analog with a tethered fluorophores. Inhibitors are identified by monitoring the change in fluorescence signal as the exchanged free BODIPY-GDP has a reduced fluorescence compared to Rap1-bound BODIPY-GDP. Decrease in signal (inhibition) is the desired outcome for the EPAC2 antagonist while no activity in this assay is desired for the EPAC1 antagonist counterscreen.
# NIH Chemical Genomics Center [NCGC]
# NIH Molecular Libraries Probe Centers Network [MLPCN]
# Assay Submitter (PI): Xiaodong Cheng, The University of Texas, Medical Branch
# Briefly, three uL of reagents (100 nM EPAC2, 250 nM RAP1B-BODIPY-GDP, 50 uM GDP) were dispensed into a 1536-well Greiner black solid-bottom medium binding assay plate. Controls and test compounds (23 nL) were transferred to the plate via a Kalypsys pin tool equipped with a 1536-pin array. The plates were centrifuged at 1,000 rpm for 15 seconds followed by 5 minute incubation at room temperature. The assay plates were read at 5 minute intervals for 30 minutes in the ViewLux plate reader using 480nm excitation and 540nm emission filters. The results were normalized to the agonist positive control ATA and DMSO.
# Potency means the concentration at half of the fitted maximal effect.
# Chain of Rap guanine nucleotide exchange factor 4 (Homo sapiens) (Q8WZA2 whole entry, looked up): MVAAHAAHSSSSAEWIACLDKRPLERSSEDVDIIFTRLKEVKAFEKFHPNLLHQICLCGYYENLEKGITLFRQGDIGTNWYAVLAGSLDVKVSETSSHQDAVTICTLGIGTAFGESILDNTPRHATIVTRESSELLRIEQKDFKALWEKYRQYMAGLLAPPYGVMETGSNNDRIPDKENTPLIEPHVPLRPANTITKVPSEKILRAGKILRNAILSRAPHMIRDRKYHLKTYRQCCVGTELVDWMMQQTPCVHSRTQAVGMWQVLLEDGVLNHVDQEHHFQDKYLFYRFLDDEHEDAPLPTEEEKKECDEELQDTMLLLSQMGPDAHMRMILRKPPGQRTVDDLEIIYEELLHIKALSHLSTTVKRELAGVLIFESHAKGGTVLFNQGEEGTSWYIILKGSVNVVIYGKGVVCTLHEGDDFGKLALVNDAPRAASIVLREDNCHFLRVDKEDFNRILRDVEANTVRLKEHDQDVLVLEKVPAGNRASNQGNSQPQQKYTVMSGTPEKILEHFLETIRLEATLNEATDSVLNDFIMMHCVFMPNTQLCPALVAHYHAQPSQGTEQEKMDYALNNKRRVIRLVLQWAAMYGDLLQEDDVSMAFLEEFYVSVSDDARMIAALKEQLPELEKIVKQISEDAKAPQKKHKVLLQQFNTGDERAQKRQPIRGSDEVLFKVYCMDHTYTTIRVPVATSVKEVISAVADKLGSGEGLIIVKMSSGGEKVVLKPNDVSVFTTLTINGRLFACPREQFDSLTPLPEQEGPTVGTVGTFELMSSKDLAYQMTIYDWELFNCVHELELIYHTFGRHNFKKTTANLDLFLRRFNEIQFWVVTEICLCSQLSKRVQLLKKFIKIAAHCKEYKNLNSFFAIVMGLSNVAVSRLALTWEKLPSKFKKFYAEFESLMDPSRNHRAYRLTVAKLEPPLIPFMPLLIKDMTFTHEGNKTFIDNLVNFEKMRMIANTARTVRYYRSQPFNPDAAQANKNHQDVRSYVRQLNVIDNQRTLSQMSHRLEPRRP
row,Compound,Potency
1,CSc1ncccc1C(=O)OCc1ccc(Br)cc1,inactive
2,COc1ccc(C(CCN(Cc2ccc(OC)c(OC)c2)C(=O)CCl)c2ccccc2)cc1 (stereo not drawn),inactive
3,CCOc1ccccc1Oc1cn[nH]c1-c1ccc(OC)cc1O,inactive
4,CCOC(=O)C1C(C)C(C(C)(C)C)N(S(=O)(=O)c2ccc(C)cc2)C1c1ccccc1 (stereo not drawn),inactive
5,CC(C)N(C(=O)Cn1cc(S(=O)(=O)CC(=O)N2CCOCC2)c2ccccc21)C(C)C,inactive
6,COC(=O)[C@@]12C[C@@H](CC(=O)N3CCCCC3)C(=O)N(Cc3ccc4c(c3)OCO4)C1=CCC(C)(C)C2,inactive
7,Cc1[nH]c2ccccc2c1C(=O)c1cc([C@H](NC(=O)OC(C)(C)C)C(C)C)sc1N,inactive
8,CC1(C(=O)Nc2ccc3c(c2)OCCO3)CN(S(C)(=O)=O)CC(=O)N1Cc1cccc(F)c1 (stereo not drawn),inactive
9,C#CCOCCOCCOCCNc1nc(N2CCN(C(=O)C([C@@H](C)O)n3cc([C@@H](N)CCCCN)nn3)CC2)nc(N2CCN(C(=O)[C@H](CCCCN)n3cc(CN)nn3)CC2)n1 (stereo partly drawn),inactive
10,COc1ccc(-c2cn[nH]c2-c2ccc(OC)cc2)cc1,inactive
11,Cc1ccc(Cl)cc1N1CCN(C(=O)c2cccc3c(=O)c(C)c(-c4ccccc4)oc23)CC1,12.6 µM (active)
12,N#CC(C(N)=O)=C1CCC2(CC1)OCCCCO2,inactive
13,Cn1nnnc1SCC(=O)NNC(=O)c1ccc(Br)cc1,inactive
14,COc1ccc(OCCCC(=O)Nc2cccc(S(=O)(=O)N3CCCCCC3)c2)cc1,inactive
15,COc1ccc(Oc2cn[nH]c2-c2ccc(OC)cc2O)cc1,56.2 µM (active)
16,CCC(=O)N1CCc2cc(S(=O)(=O)NC(C(=O)N3CCc4ccccc4C3)C(C)C)ccc21 (stereo not drawn),inactive
17,Cc1cc(C)nc(SC2CCCCC2NS(=O)(=O)c2ccc(Cl)cc2)n1 (stereo not drawn),inactive
18,CCOC(=O)N1CCN(C(=O)CSc2nc(C)nc3c2c(=O)n(C)c(=O)n3C)CC1,inactive
19,O=C(CSc1n[nH]c(-c2cccs2)n1)N1CCCCC1,inactive
20,CC(C)(C)NC(=O)C(CCc1ccccc1)n1c(=O)c(-c2ccccc2)nc2ccccc21 (stereo not drawn),inactive
21,Cc1ccc2cccc([N+](=O)[O-])c2n1,inactive
22,COC(=O)c1ccccc1OCC(=O)N1CCN(c2ccc(Cl)cc2)CC1,inactive
23,CO[C@@H]1CN(C)C(=O)c2cc(NC(=O)C3CC3)ccc2OC[C@H](C)N(C(=O)CN2CCOCC2)C[C@@H]1C,inactive
24,COc1ccc(C(C)NC(=O)C23CC4CC(CC(C4)C2)C3)cc1 (stereo not drawn),inactive
25,Cc1ccc(C(=O)N[C@H](C(=O)N2CCN(c3ncccn3)CC2)C(C)C)cc1,inactive
26,COc1ccc(CNC(=O)C(=O)NCC2OCCN2C(=O)c2ccc(OC)cc2)cc1 (stereo not drawn),inactive
27,COc1cc(C(=O)NC2CCN(C)CC2)ccc1Nc1ncc2c(n1)N(C1CCC(O)CC1)CCC(=O)N2C (stereo not drawn),inactive

row,Compound,Potency
1,COc1ccc(N(CC(=O)NC2CCCCC2)S(=O)(=O)c2c(C)[nH]c(=O)[nH]c2=O)cc1,inactive
2,COc1ccc(-c2ccc(CN3C(CC(C)C)C(=O)N(Cc4cn(CC5CCCCC5)nn4)CCS3(=O)=O)cc2)cc1 (stereo not drawn),inactive
3,C/C(=N\NC(=O)c1cccnc1)c1ccc(-n2ccnc2)cc1,inactive
4,O=C(O)c1ccccc1N=N/C(=N/Nc1cc(S(=O)(=O)O)ccc1O)c1ccccc1,50.1 µM (active)
5,N#Cc1c(-c2ccccc2)nc(SCc2cccc(C(F)(F)F)c2)[nH]c1=O,39.8 µM (active)
6,C[C@H](CO)N1C[C@H](C)[C@@H](CN(C)C(=O)c2cnccn2)Oc2ncc(Br)cc2C1=O,inactive
7,CC(C)OC(=O)Cn1nc(C(F)(F)F)c2c1CCCC2,inactive
8,CCO/C([O-])=N/c1c[n+](N2CCOCC2)no1,inactive
9,CCN1CCCC1CNC(=O)c1ccc2c(c1)NC(=O)/C(=C\c1ccccc1F)S2 (stereo not drawn),inactive
10,CCNC(=S)N1CCC(c2nc3cc(C)c(C)cc3[nH]2)CC1,inactive
11,COc1ccc(C2CC(=O)n3c(nc4ccccc43)S2)cc1OC (stereo not drawn),17.8 µM (active)
12,Cc1cc(NC(=O)Cn2nc(C(F)(F)F)c3c2CCCC3)no1,inactive
13,C#CCOCCOCCOCCNc1nc(N2CCN(C(=O)C([C@@H](C)CC)n3cc(C(N)COC(=O)C(F)(F)F)nn3)CC2)nc(N2CCN(C(=O)[C@H](CCCCN)n3cc(C(N)CC(C)C)nn3)CC2)n1 (stereo partly drawn),inactive
14,c1ccc(-c2ccnc3nc(-n4cccc4)nn23)cc1,inactive
15,O=C(c1cccc(S(=O)(=O)N2CCCC2)c1)N(Cc1ccco1)C1CCS(=O)(=O)C1 (stereo not drawn),inactive
16,C=CCSC(CC)(CC)C(N)=O,inactive
17,CCC1Nc2ncnc(N3CCN(c4ccccc4)CC3)c2N(Cc2ccc(Cl)cc2)C1=O (stereo not drawn),inactive
18,O=c1[nH]cnc(O)c1C(c1ccc(F)cc1)c1c(O)nc[nH]c1=O,inactive
19,CN(Cc1ccccc1)C(=O)COc1ccccc1,inactive
20,O=[N+]([O-])c1cc(Cl)cc(/C=N/NC(=S)Nc2cc(S(=O)(=O)N3CCOCC3)ccc2Cl)c1O,56.2 µM (active)
21,Nc1nc(SCC(=O)NN(c2ccccc2)c2ccccc2)n[nH]1,inactive
22,FC(F)(F)c1cccc(-c2nc3ccccc3n2C(c2ccccc2)c2nc3ccccc3[nH]2)c1 (stereo not drawn),inactive
23,Cc1cc(C)cc(NC(=O)NC2CCN(CC(=O)Nc3cccc(Cl)c3C)CC2)c1,inactive
24,Cc1ccc(C(C(=O)NC2CCCCC2)N(C(=O)c2csnn2)C2CC2)o1 (stereo not drawn),inactive
25,COc1ccccc1C(CNC(=O)c1ccc(C)c(S(=O)(=O)N2CCCCC2)c1)N(C)C (stereo not drawn),inactive
26,CC1(C(=O)NS(=O)(=O)c2cccc(OC(F)F)c2)CCN1C(=O)COc1ccc(Cl)cc1 (stereo not drawn),inactive
